# Measurements from PubChem BioAssay.
# Calls of active or inactive are those of the source.
# Columns and labels:
# Albumin (Bos taurus) = Albumin (Bos taurus) (UniProt P02769); assay: compounds binding labelled BSA control protein – biochemical, small-molecule microarray, Alexa647 label, 635/667 nm fluorescence, artefact control for SMM control protein annotation, profiling panel (AID 1118); settings: BSA-A647 binding, fluorescence 635 nm, higher = more signal;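 note: score merges 667 nm emission intensity and signal-to-noise per printed compound spot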
# [1] = probe aXIP binding to arrayed compounds – biochemical, NeuroSMM set, 635/667 nm fluorescence, primary screen (AID 1119); settings: small-molecule microarray, higher = more signal, called active from +8 up or from −8 down;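 note: probe is the protein aXip251-270 applied at 1 µg/mL to compound-printed slides; binding of probe to printed compounds measured as 667 nm fluorescence plus signal to noise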
# [2] = probe aNOTCH3 binding on compound microarray – biochemical, small-molecule microarray, 635/667 nm fluorescence, primary screen (AID 1120); settings: higher = more signal;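 note: probe is a biotin-tagged antibody raised against NOTCH3 rather than NOTCH3 protein; score merges spot fluorescence near 667 nm with spot signal to noise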
# [3] = probe aNOTCH2 binding on compound microarray – biochemical, small-molecule microarray, 635/667 nm fluorescence, primary screen (AID 1121); settings: higher = more signal;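 note: score merges feature fluorescence read at 667 nm with its signal to noise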
# [4] = biological target: Carbonic anhydrase 2 (Homo sapiens) (UniProt P00918); assay: compounds binding carbonic anhydrase 2 – biochemical, small-molecule microarray, Alexa647-labelled CAII, profiling panel (AID 1122); settings: CAII-A647 binding fluorescence, higher = more signal
# [5] = COS7 lysate on small-molecule microarray, probe aHis, 635 nm (AID 1123); settings: COS7 cell lysate, fluorescence, higher = more signal;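 note: z-score combines 667nm fluorescence intensity with signal-to-noise per printed compound spot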
# [6] = probe aLAP1 signal on lysate-treated microarray – cell lysate, small-molecule microarray, COS7 lysate, primary screen (AID 1124); settings: probe aLAP1, fluorescence, higher = more signal;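 note: lysate comes from COS7 cells expressing LAP1 and is applied at 0.3 µg/mL; score merges spot fluorescence near 667 nm with signal-to-noise over triplicate slides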
# Sam68 (KHDRBS1) = assay: compounds binding KHDRBS1 protein – biochemical, small-molecule microarray, 635 nm fluorescence, primary screen (AID 1125); settings: higher = more signal;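 note: score merges 667 nm channel intensity with signal to noise over triplicate slides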
# [7] = tested on: Chordin-like protein 2 (CHRDL2); assay: compounds binding chordin-like 2 – biochemical, small-molecule microarray, 635 nm fluorescence, primary screen (AID 1126); settings: fluorescence 635 nm, higher = more signal;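 note: printed compound slides probed with Chrdl2 protein at 4 µg/mL for 1 h at 4 C; score merges 667 nm emission intensity with signal to noise over three replicate slides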
# [8] = biological target: Concanavalin-A (Canavalia ensiformis) (UniProt P02866); assay: compounds binding concanavalin A lectin – biochemical, small-molecule microarray, Alexa647 label, 635 nm, artefact control for SMM control protein annotation, primary screen (AID 1127); settings: ConA-A647 binding fluorescence, higher = more signal;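 note: z combines 667 nm emission intensity with signal-to-noise across three replicate slides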
# [9] = compounds binding Alexa647 anti-His antibody – biochemical, small-molecule microarray, 635 nm fluorescence, artefact control for SMM control protein annotation, primary screen (AID 1128); settings: higher = more signal;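 note: score merges feature fluorescence with signal-to-noise for each printed compound spot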
# [10] = tested on: Human papillomavirus type 1a E7 protein (residues 1-88); assay: HPV1a E7 small-molecule binders, primary screen, biochemical, small-molecule microarray, residues 1-88, 635 nm (AID 1129); settings: small-molecule microarray binding, fluorescence 635 nm; higher = more signal
# [11] = biological target: Focal adhesion kinase 1 (Homo sapiens) (UniProt Q05397); assay: PTK2 protein binding on printed compound slides – biochemical, small-molecule microarray, 635/667 nm fluorescence, BSA, DTT, primary screen (AID 1130); settings: 635 nm fluorescence, higher = more signal;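 note: composite of spot emission at 667 nm and signal to noise over triplicate slides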
# [12] = tested on: Fibrinogen (Alexa647-labelled); assay: Alexa647-fibrinogen binding to printed small molecules – biochemical, small-molecule microarray, 635/667 nm fluorescence, artefact control for SMM control-protein annotation, profiling panel (AID 1131); settings: fibrinogen-A647 binding fluorescence, higher = more signal;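 note: z-score merges 667 nm fluorescence with per-spot signal-to-noise over triplicate slides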
# [13] = biological target: Follistatin (Homo sapiens) (UniProt P19883); assay: FST protein binding to printed compounds – biochemical, small-molecule microarray, 635/667 nm fluorescence, primary screen (AID 1132); settings: 635 nm fluorescence, higher = more signal
# [14] = biological target: Fibroblast growth factor 2 (Homo sapiens) (UniProt P09038); assay: basic fibroblast growth factor binding to printed compounds – biochemical, small-molecule microarray, 635/667 nm fluorescence, primary screen (AID 1133); settings: FGF2, fluorescence 635/667, higher = more signal
# [15] = JC-1 mitochondrial potential readout, lung cancer cells – cell-based, A549, JC-1 fluorescence, basal, 24 h, 100 nL, profiling panel (AID 1138); settings: higher = more signal;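 note: A549 lung adenocarcinoma cells under basal conditions with no added stimulus; test concentration not given here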
# Lefty1 = Lefty1 protein binding to printed compounds – biochemical, small-molecule microarray, 635/667 nm fluorescence, primary screen (AID 1139); settings: fluorescence 635/667, higher = more signal
# [16] = tested on: wheat germ agglutinin (Triticum aestivum), Alexa647-labelled; assay: Alexa647-WGA lectin binding to printed small molecules – biochemical, small-molecule microarray, 635/667 nm fluorescence, artefact control for SMM control-protein annotation, profiling panel (AID 1140); settings: WGA-A647 binding, 635 nm fluorescence, higher = more signal;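 note: score merges 667 nm feature emission with signal to noise over triplicate slides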
# [17] = biological target: Luciferin 4-monooxygenase (Photinus pyralis) (UniProt P08659); assay: inhibition of purified Photinus pyralis luciferase – biochemical, luminescence, purified enzyme, 2006 set, primary screen (AID 1141); settings: purified firefly luciferase, SteadyGlo luminescence, 30 min; higher = more signal, called active from +8 up or from −8 down;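 note: cell-free assay with purified firefly luciferase at 100 ng per well in PBS; test concentration not given here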
# Chain of Luciferin 4-monooxygenase (Photinus pyralis) (P08659 whole entry, looked up): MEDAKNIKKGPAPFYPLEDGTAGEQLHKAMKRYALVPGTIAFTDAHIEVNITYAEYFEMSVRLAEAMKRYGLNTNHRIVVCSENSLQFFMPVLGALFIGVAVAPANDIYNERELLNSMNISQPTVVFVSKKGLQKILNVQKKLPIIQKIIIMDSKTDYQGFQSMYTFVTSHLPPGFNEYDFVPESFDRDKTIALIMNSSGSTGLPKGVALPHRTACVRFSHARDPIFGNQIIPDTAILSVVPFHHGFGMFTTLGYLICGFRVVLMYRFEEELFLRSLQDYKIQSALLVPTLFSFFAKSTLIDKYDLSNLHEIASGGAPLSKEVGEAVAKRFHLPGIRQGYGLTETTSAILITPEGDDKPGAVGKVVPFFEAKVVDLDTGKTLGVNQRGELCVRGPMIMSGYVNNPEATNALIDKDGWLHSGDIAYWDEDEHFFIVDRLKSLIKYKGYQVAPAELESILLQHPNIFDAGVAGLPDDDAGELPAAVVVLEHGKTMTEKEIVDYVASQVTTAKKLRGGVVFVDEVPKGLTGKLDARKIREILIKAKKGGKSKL
# Chain of Fibroblast growth factor 2 (Homo sapiens) (P09038 whole entry, looked up): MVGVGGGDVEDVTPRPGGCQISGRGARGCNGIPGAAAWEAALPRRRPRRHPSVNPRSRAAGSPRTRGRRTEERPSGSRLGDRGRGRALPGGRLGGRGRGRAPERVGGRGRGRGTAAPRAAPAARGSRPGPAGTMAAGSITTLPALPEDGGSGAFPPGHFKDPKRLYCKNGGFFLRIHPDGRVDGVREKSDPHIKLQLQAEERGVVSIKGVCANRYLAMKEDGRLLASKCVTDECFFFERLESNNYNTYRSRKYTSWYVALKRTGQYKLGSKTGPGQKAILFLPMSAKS
# Chain of Albumin (Bos taurus) (P02769 whole entry, looked up): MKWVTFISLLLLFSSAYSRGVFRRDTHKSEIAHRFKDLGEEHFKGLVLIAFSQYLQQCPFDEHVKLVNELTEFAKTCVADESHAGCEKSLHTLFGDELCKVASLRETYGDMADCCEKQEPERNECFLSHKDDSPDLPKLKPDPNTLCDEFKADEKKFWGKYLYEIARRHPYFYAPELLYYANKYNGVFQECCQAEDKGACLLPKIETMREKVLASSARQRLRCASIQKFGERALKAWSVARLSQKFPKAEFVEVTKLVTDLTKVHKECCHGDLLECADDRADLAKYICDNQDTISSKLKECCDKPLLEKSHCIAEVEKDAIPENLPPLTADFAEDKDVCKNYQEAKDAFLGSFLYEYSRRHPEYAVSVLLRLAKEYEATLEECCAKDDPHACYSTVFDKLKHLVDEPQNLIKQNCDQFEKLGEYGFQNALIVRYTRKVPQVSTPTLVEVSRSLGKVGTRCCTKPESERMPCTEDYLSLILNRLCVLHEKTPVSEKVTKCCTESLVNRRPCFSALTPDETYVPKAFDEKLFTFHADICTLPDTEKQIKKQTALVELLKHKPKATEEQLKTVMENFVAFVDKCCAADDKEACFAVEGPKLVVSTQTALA
# Chain of Focal adhesion kinase 1 (Homo sapiens) (Q05397 whole entry, looked up): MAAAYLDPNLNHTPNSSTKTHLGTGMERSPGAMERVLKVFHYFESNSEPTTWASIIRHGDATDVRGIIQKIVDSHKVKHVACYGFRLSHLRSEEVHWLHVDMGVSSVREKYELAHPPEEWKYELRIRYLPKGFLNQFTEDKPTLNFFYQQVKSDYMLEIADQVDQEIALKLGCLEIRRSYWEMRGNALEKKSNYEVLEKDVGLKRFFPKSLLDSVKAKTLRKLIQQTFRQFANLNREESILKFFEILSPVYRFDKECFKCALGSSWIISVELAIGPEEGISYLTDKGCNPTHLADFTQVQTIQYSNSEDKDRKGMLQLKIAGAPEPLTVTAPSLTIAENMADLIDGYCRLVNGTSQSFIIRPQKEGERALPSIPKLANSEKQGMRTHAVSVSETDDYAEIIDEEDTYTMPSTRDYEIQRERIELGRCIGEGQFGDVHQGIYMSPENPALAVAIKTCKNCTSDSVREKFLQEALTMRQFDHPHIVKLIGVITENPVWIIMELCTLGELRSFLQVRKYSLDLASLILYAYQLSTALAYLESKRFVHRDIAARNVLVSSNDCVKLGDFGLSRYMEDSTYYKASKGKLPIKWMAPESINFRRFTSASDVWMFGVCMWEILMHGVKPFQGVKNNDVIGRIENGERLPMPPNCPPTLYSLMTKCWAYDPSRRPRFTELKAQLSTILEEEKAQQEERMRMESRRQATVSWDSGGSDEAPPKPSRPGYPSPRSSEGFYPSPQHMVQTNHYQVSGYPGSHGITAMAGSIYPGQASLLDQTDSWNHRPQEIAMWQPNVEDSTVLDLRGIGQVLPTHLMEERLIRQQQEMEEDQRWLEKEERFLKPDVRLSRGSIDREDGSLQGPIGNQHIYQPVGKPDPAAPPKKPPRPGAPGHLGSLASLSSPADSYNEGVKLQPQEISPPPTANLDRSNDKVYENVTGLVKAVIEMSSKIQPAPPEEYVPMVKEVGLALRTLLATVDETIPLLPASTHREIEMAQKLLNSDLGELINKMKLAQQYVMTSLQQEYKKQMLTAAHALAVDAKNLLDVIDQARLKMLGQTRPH
# Chain of Concanavalin-A (Canavalia ensiformis) (P02866 whole entry, looked up): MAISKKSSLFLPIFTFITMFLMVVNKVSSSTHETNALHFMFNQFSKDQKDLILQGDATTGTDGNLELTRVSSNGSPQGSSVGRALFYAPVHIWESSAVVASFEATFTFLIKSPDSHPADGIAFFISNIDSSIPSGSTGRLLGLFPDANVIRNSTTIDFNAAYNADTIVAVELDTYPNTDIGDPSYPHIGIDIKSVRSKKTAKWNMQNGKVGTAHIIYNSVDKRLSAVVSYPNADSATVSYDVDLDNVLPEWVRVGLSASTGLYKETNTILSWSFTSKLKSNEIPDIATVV
# Chain of Follistatin (Homo sapiens) (P19883 whole entry, looked up): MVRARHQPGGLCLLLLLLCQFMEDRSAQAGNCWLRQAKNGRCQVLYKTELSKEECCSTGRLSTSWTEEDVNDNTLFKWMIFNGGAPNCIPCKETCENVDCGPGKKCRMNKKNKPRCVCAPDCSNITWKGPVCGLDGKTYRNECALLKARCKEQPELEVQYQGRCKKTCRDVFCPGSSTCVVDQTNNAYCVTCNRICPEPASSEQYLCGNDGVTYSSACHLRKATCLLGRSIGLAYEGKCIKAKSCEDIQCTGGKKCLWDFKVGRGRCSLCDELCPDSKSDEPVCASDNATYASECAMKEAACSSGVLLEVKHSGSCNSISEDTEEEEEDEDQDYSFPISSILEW
structure (smiles),measurement,setting,value
O=C1O[C@@H](c2ccccc2)[C@@H](c2ccccc2)N2[C@@H](c3ccc(OCCO)cc3)[C@]3(C(=O)Nc4ccc(C#CC5(O)CCCCCC5)cc43)[C@@H](C(=O)Nc3nc4ccccc4s3)[C@H]12,composite z-score,Albumin (Bos taurus),0.691
same,composite Z-score,[1],-0.144 (inactive)
same,composite z-score,[2],0.0169
same,composite z-score,[3],-0.0664
same,composite z-score,[4],0.608
same,composite z-score,[5],2.31
same,composite z-score,[6],0.36
same,composite z-score,Sam68 (KHDRBS1),1.29
same,composite z-score,[7],0.583
same,composite z-score,[8],1.01
same,composite z-score,[9],0.0141
same,composite z-score,[10],1.24
same,composite z-score,[11],0.676
same,composite z-score,[12],0.964
same,composite z-score,[13],1.33
same,composite z-score,[14],1.54
same,z-score,[15],-2.12
same,composite z-score,Lefty1,1.22
same,composite z-score,[16],1.09
same,z-score,[17],-2.6 (inactive)
CCCCCC1=C2CNC(Cc3ccccc3)(C(=O)OC)C=C2C(C)C1=O (stereo not given),composite z-score,Albumin (Bos taurus),0.638
same,composite Z-score,[1],0.881 (inactive)
same,composite z-score,[2],0.183
same,composite z-score,[3],0.0878
same,composite z-score,[4],0.648
same,composite z-score,[5],2.17
same,composite z-score,[6],0.984
same,composite z-score,Sam68 (KHDRBS1),-0.49
same,composite z-score,[7],-1.52
same,composite z-score,[8],-0.86
same,composite z-score,[9],1.01
same,composite z-score,[10],0.515
same,composite z-score,[11],0.563
same,composite z-score,[12],0.837
same,composite z-score,[13],-0.216
same,composite z-score,[14],-0.871
same,z-score,[15],1.04
same,composite z-score,Lefty1,-0.849
same,composite z-score,[16],0.0953
same,z-score,[17],0.423 (inactive)
[N-]=[N+]=Nc1ccccc1C[C@@]1(C(=O)NCC(O)CO)N=C(c2ccc(OCCCO)cc2)O[C@@H]1c1ccccc1 (stereo not given in full),composite z-score,Albumin (Bos taurus),0.579
same,composite Z-score,[1],-0.362 (inactive)
same,composite z-score,[2],-0.152
same,composite z-score,[3],0.0231
same,composite z-score,[4],0.719
same,composite z-score,[5],2.01
same,composite z-score,[6],0.353
same,composite z-score,Sam68 (KHDRBS1),0.206
same,composite z-score,[7],-1.26
same,composite z-score,[8],0.446
same,composite z-score,[9],-0.0048
same,composite z-score,[10],1.2
same,composite z-score,[11],0.206
same,composite z-score,[12],0.54
same,composite z-score,[13],-0.327
same,composite z-score,[14],0.0559
same,z-score,[15],1
same,composite z-score,Lefty1,-0.867
same,composite z-score,[16],0.436
same,z-score,[17],-2.44 (inactive)
Cc1ccc(S[C@]2(C(=O)NCCCN(C)C)CC(=O)N(Cc3ccccc3C(F)(F)F)[C@@H]2c2ccc(CO)cc2I)cc1,composite z-score,Albumin (Bos taurus),0.374
same,composite Z-score,[1],-0.755 (inactive)
same,composite z-score,[2],-0.422
same,composite z-score,[3],0.337
same,composite z-score,[4],0.792
same,composite z-score,[5],1.36
same,composite z-score,[6],1.83
same,composite z-score,Sam68 (KHDRBS1),0.492
same,composite z-score,[7],-0.532
same,composite z-score,[8],0.0055
same,composite z-score,[9],-0.626
same,composite z-score,[10],-0.0904
same,composite z-score,[11],0.591
same,composite z-score,[12],-0.745
same,composite z-score,[13],0.0315
same,composite z-score,[14],-0.635
same,z-score,[15],0.281
same,composite z-score,Lefty1,-1.32
same,composite z-score,[16],-0.193
same,z-score,[17],-0.514 (inactive)
COC(=O)C(CC#Cc1ccc2c(c1)[C@]1(C(=O)N2)[C@H](c2ccccc2OCCO)N2[C@H](c3ccccc3)[C@H](c3ccccc3)OC(=O)[C@H]2[C@@H]1C(=O)N1CCc2cc(OC)c(OC)cc2C1)C(=O)OC,composite z-score,Albumin (Bos taurus),0.185
same,composite Z-score,[1],0.0296 (inactive)
same,composite z-score,[2],0.172
same,composite z-score,[3],-0.14
same,composite z-score,[4],0.661
same,composite z-score,[5],1.19
same,composite z-score,[6],0.653
same,composite z-score,Sam68 (KHDRBS1),1.29
same,composite z-score,[7],0.618
same,composite z-score,[8],0.914
same,composite z-score,[9],1.3
same,composite z-score,[10],1.21
same,composite z-score,[11],0.317
same,composite z-score,[12],0.601
same,composite z-score,[13],1.32
same,composite z-score,[14],0.667
same,z-score,[15],-0.668
same,composite z-score,Lefty1,0.896
same,composite z-score,[16],0.28
same,z-score,[17],-0.242 (inactive)
COc1ccc([Si](C)(C)[C@H]2[C@H](CC(=O)N3Cc4ccccc4C[C@H]3CO)O[C@@]3(C(=O)N(C)c4c(Br)cc(C)cc43)[C@@H]2C)cc1,composite z-score,Albumin (Bos taurus),0.238
same,composite Z-score,[1],0.298 (inactive)
same,composite z-score,[2],0.0643
same,composite z-score,[3],-0.164
same,composite z-score,[4],0.0971
same,composite z-score,[5],0.787
same,composite z-score,[6],0.152
same,composite z-score,Sam68 (KHDRBS1),1.1
same,composite z-score,[7],0.7
same,composite z-score,[8],1.06
same,composite z-score,[9],0.533
same,composite z-score,[10],0.777
same,composite z-score,[11],0.172
same,composite z-score,[12],0.636
same,composite z-score,[13],1.34
same,composite z-score,[14],1.24
same,z-score,[15],-0.224
same,composite z-score,Lefty1,1.58
same,composite z-score,[16],0.655
same,z-score,[17],-0.0165 (inactive)
